Screening results as filed in PubChem BioAssay.
Hits are enriched below; roughly 2.6% of the tested compounds scored in any of these assays.
Cruzain Triton = cruzain (T. cruzi) inhibition with detergent; P25779; actives 0.43% (n = 200,000); purified cruzain, Z-FR-AMC fluorescence, 0.01% Triton; Potency, µM, without a hit: max response, negative = inhibition, hits mostly inhibitors;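 note: plate controls were neutral wells for no effect and buffer without enzyme for full effect; nearly all actives have a fitted effect of over 40% in size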
Target sequence (P25779 123-467 limits assumed): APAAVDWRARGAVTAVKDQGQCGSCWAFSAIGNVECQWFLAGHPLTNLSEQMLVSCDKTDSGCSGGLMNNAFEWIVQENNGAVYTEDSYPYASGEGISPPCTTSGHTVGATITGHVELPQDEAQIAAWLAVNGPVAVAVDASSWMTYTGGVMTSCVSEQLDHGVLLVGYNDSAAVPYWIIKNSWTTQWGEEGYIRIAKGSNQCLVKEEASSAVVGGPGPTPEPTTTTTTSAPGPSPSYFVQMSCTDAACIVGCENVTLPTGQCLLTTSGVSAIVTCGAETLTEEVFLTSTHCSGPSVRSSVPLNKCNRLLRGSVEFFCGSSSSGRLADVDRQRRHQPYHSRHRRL
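15 min RT preincubation of 1.5 nM cruzain with compound, then 2 uM Z-FR-AMC added; kinetic AMC fluorescence, 60 s delta. Triton X-100 0.01%, pH 5.5.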
Cruzain noTriton = blocks cruzain activity in detergent-free assay. P25779. purified cruzain, Z-FR-AMC fluorescence, no detergent. Potency, µM, for inactives: max response, negative = inhibition, hits mostly inhibitors. actives 2.3% (n = 200,000). AID 1476;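 note: plate controls were enzyme without inhibitor for no effect and buffer without enzyme for full effect; nearly all actives have a fitted effect of over 40% in size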
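Purified cruzain at 1.5 nM, pre-incubated 15 min with compound at room temperature in 100 mM sodium acetate pH 5.5, 5 mM DTT, 0.00005% Triton X-100. Reaction started with 2 uM Z-FR-AMC; AMC fluorescence increase over 60 s gives rate.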
Papain inh = papain (Carica papaya) inhibition counter-screen; shares compounds with Cruzain Triton; Potency, µM, without a hit: max response, negative = inhibition, usual class: inhibitors; purified papain, Z-FR-AMC fluorescence cleavage; actives 41% (n = 410);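 note: 0% = no-compound wells and -100% = no-enzyme wells; nearly all actives have a fitted effect of over 35% in size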
Target sequence (P00784 whole entry, looked up): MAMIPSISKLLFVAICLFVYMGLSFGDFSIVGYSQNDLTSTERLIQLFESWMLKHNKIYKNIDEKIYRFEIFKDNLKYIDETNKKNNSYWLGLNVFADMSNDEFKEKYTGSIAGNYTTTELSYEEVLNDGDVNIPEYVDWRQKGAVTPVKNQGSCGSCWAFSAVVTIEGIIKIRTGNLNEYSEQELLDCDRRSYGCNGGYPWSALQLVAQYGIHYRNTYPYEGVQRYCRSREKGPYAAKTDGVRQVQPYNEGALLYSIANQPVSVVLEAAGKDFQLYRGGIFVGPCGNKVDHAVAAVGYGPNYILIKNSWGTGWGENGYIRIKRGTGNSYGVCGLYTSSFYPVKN
Active calls of the source: *; u = inconclusive; x = no result given. Calls come from the whole dose curve; as a rule, active = well fitted curve in the direction sought with a large enough effect; inconclusive = small, poorly fitted or top-dose-only effect, or another doubt; inactive = no such curve, though single readings can be large; an effect the other way counts as inactive or inconclusive. Potency is the fitted concentration of half-maximal effect.

SMILES | Cruzain Triton | Cruzain noTriton | Papain inh
O=c1c(Oc2ccccc2F)coc2cc(OCc3cnn(-c4ccccc4)c3)ccc12 | -4% | -29% | x
COc1ccc(N(C(=O)c2ccc(Cl)cc2)S(=O)(=O)c2ccc(C)cc2)cc1 | -2% | -22% | x
Cc1cccc(CNC(=O)c2ccc3nc(Cc4ccccc4)oc3c2)c1 | -2% | -7% | x
COc1ccc(C(OCCN2CCC[C@@H](C(=O)O)C2)(c2ccc(OC)cc2)c2ccc(OC)cc2)cc1 | -2% | u | x
COc1cccc(Cn2c(=O)c(-c3ccc(Cl)cc3)nc3cncnc32)c1 | -1% | -17% | x
COCC(C)NC(=O)Cn1c(SCc2ccccc2)nc2ccccc21 (stereo not given) | x | x | -8%
COc1ccc(C2Nc3ccccc3C(=O)N2Cc2ccco2)cc1COc1ccc(NC(C)=O)cc1 (stereo not given) | -12% | u | x
COc1cc(OC)c(-c2nn3c(-c4n[nH]c5c4CCC5)nnc3s2)cc1OC | x | x | 2%
Cc1nc(-c2ccc(Cl)cc2)sc1CCNC(=O)C(=O)Nc1ccc(F)cc1F | -1% | 0% | x
Cc1cccc(Nc2nc(C#N)nc(NC3CCCC3)n2)c1 | x | x | 0.45µM*
CCOC(=O)C(CC)Sc1ncnc2c1c(-c1ccccc1)cn2-c1ccc(OC)cc1 (stereo not given) | -2% | -2% | x
Cc1cccc(CN2C(=O)c3ccccc3Sc3ccc(C(=O)NCCc4ccccc4)cc32)c1 | 1% | u | x
CCc1ccc(-n2nc3ccc(NC(=O)c4cc(Cl)c(OC)c(Cl)c4)cc3n2)cc1 | 1% | 0% | x
Cc1ccc(-c2nn(CC(=O)NCc3ccccc3)c3c2cnc2ccc(F)cc23)cc1C | 0% | -8% | x
COC(=O)CSc1nc(N)c2c3c(sc2n1)CCCC3 | -10% | 5% | x
O=C(Nc1cccnc1Cl)C1c2ccccc2Oc2ccccc21 | 3% | 1% | x
COc1ccc(/C=C2/C(=O)N(Cc3ccccc3)N=C2C)cc1 | 0% | 1% | x
Nc1c(C(=O)c2ccc(F)cc2)sc(Nc2ccccc2F)c1S(=O)(=O)c1ccc(Br)cc1 | -1% | -27% | x
Cn1c(=O)c2c(-c3ccccc3)n(CCCO)cc2n(C)c1=O | 2% | -5% | x
CCS(=O)(=O)N1CCc2cc(C(=O)N3CCN(c4cccc(C(F)(F)F)c4)CC3)ccc21 | -11% | -15% | x
CCN1CCCC1CNc1ncnc2c1[nH]c1ccc(Cl)cc12 (stereo not given) | 25µM* | 16µM* | -3%
CCCCNC(=O)[C@@H](c1ccccc1)N1Cc2ccccc2C1=O | 7% | 5% | x
COc1cccc(C(=O)Nc2cc3cc(OC)ccc3oc2=O)c1 | 1% | -1% | x
CCOC(=O)/C(=C\C=C\c1ccccc1)NC(=O)c1ccccc1 | -25% | -19% | x
COc1ccc(-c2nnc(-c3ccc(N)cc3)o2)cc1 | -5% | -17% | x
SMILES | Cruzain Triton | Cruzain noTriton | Papain inh
COc1ccc(CNc2ccnc(-c3c(C)noc3C)n2)c(OC)c1 | 4% | 0% | x
O=C(NCc1cccnc1)c1sc2cc(Cl)ccc2c1Cl | -11% | 0% | x
Cc1ccc(OCCn2c(CCNC(=O)C3CCCCC3)nc3ccccc32)cc1 | 1.3µM* | -10% | -14%
C=CCn1c(SCC(=O)Nc2cc3oc4ccccc4c3cc2OC)nnc1-c1cnccn1 | 0% | u | 4%
CC(C)(C)C1CCc2oc3ccc(NS(=O)(=O)c4ccc(C(=O)O)cc4)cc3c2C1 (stereo not given) | -24% | u | x
O=C(N[C@@H](Cc1ccccc1)C(=O)CCl)OCc1ccccc1 | 0.16µM* | 0.32µM* | 5µM*
O=C(CN1C(=O)S/C(=C\C=C\c2ccccc2)C1=O)Nc1ccc(O)cc1 | -6% | -5% | x
Cc1cccc(C(=O)Nc2ccc(C(=O)OCc3cc(=O)n4nc(CC(C)C)sc4n3)cc2)c1 | 1% | -7% | x
CC(Oc1ccccc1)C(=O)Nc1ccccc1C(=O)OCc1cc(=O)n2nc(C3CC3)sc2n1 (stereo not given) | 1% | -2% | x
O=C(Nc1nnc(SCc2ccccc2)s1)c1cc2c(s1)CCCC2 | -2% | u | x
O=C1/C(=C/c2ccco2)CCc2ccccc21 | 2.2µM* | 2µM* | 28µM*
COc1cc(NC(=O)COC(=O)c2ccccc2F)cc(OC)c1 | -2% | 4% | x
O=C(NCCc1cccc(Cl)c1)c1ccc(Cl)c([N+](=O)[O-])c1 | -6% | -18% | x
Cc1cccc(NC(=O)CSc2nnc(NC(=O)c3ccc(S(=O)(=O)N4CCOCC4)cc3)s2)c1C | -1% | -11% | x
CCCn1c2ccccc2c2nnc(SC(CC)C(=O)Nc3cc(C)on3)nc21 (stereo not given) | -14% | -21% | x
Cc1ccc(-n2nc3c(=O)n(CCCC(=O)NCCc4ccccc4Cl)nc(C)c3c2C)cc1 | -2% | -3% | x
N#Cc1nc(Nc2cccc([N+](=O)[O-])c2)nc(NC2CCCC2)n1 | x | x | 2.8µM*
COc1cc(SC#N)ccc1N=Cc1c(C)[nH]n(-c2ccc(C)cc2C)c1=O | -2% | -17% | x
CC1=C(C(=O)Nc2ccccc2)C(c2ccco2)C(C#N)=C(SCC(=O)OC(C)C)N1 (stereo not given) | -9% | -9% | x
Cc1ccc2cccc(NC(=O)c3ccc(-c4cccc([N+](=O)[O-])c4)o3)c2n1 | -2% | -10% | x
CCC(C(=O)NC1CCCCC1)n1c(SCc2ccc(F)cc2)nc2ccncc21 (stereo not given) | 13µM* | 0% | -15%
Cc1ccc(CNc2nc(-c3ccco3)nn2C(=O)c2ccccc2[N+](=O)[O-])cc1 | -7% | -18% | x
CCCCNC(=O)c1ccc2nc(-c3cccs3)c(-c3cccs3)nc2c1 | x | x | -5%
COC(=O)c1c(NS(=O)(=O)c2ccc3ccccc3c2)sc2c1CCCC2 | 1% | u | x
O=C(NNC(=O)c1cccs1)c1ccc(Br)o1 | -19% | -15% | x
SMILES | Cruzain Triton | Cruzain noTriton | Papain inh
Cc1nn(-c2ccccc2)c(N2CCCC2)c1/C=N/NC(=S)Nc1ccccc1C(F)(F)F | -7% | u | x
CCOc1ccc(CN2C(=O)c3ccccc3Sc3ccc(C(=O)NCCc4ccccc4)cc32)cc1 | -6% | u | x
Cc1cc2c(cc1C)CSC(c1c(O)ccc3ccccc13)SC2 | 3% | u | x
CC(C)(O)[C@@H]1CCC[N+]2(C)CCCC[C@H]12 (stereo not given in full) | 4% | -9% | x
CCOC(=O)c1ccc(N2CSC3=C(C#N)C(c4cccs4)CC(=O)N3C2)cc1 (stereo not given) | -9% | -16% | 2%
O=c1cc2nc(-c3cccs3)nc(SCCOc3ccc(Cl)cc3)n2[nH]1 | 4% | -3% | x
O=c1cc(-c2ccccc2F)nc(-c2ccccc2F)o1 | 4.5µM* | 7.9µM* | 8%
CCOC(=O)c1sc(NC(=O)Nc2ccc(Cl)cc2)cc1C | -2% | -8% | x
Oc1c(C(c2ccccc2)N2CCC3(CC2)OCCO3)sc2nc(-c3ccco3)nn12 (stereo not given) | -1% | 22% | x
CCS(=O)(=O)c1cccc(C(=O)N2CCN(c3nc4c(C)ccc(Cl)c4s3)CC2)c1 | 7.9µM* | u | -6%
O=C(CN1CCOCC1)N/N=C/c1cc2ccccc2nc1Cl | -6% | -6% | x
O=C(CSCc1ccccc1)N/N=C/c1ccccc1OCc1ccccc1 | -1% | 1% | x
Cc1cc(C)n(CCc2nc3c4ccccc4nc(N4CCN(c5ccccc5)CC4)n3n2)n1 | 1% | 11% | x
CCCNC(=O)Cn1c(SCc2ccccc2C)nc2ccncc21 | x | x | 1%
